This is a sample that favours compounds with a hit; in the whole collection about 4% have one here.
CF NFkB block: inhibitors of cystic fibrosis induced NF-kB | KKLEB NF-kB-GFP reporter, PAF-induced, GFP fluorescence overnight | inhibition, % at 5 µM | 360,000 tested, 0.86% active | AID 588850;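 active = at least 50% inhibition at 5 µM, scaled per plate between neutral and stimulator controls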;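 note: PAF is a Pseudomonas aeruginosa culture filtrate used as stimulus; plate controls were PAF-stimulated DMSO wells for no effect and unstimulated DMSO wells for full effect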
Peg3 prom inh: Peg3 promoter activity inhibition; HeLa PEG-Prom luciferase reporter, luminescence, overnight; inhibition, % at 20 µM; 360,000 tested, 1.7% active;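 active = inhibition of at least 50% at 20 µM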
HIF-2a inh: inhibitors of HIF-2a; 360,000 tested, 0.72% active; inhibition, % at 18.8 µM; 786-0 RCC cells HIF-2a reporter, luciferase luminescence, overnight;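 active = inhibition of the luminescence signal of 40% or more relative to plate controls, in a single-dose primary screen at 18.75 µM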
TROY signal inh: TROY signaling inhibition. Q293 LMP1-TROYcd NF-kB luciferase reporter, 4 h. inhibition, % at 10 µM. 360,000 tested, 0.98% active;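 active = compounds whose plate-normalised and pattern-corrected inhibition of the luciferase reporter signal at the single screening dose is 50% or more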
TWEAK Fn14 block: TWEAK-Fn14 signaling inhibition | AID 1159606 | TWEAK-stimulated Fn14 reporter cells, luciferase luminescence, 8 h | 360,000 tested, 2% active | inhibition, % at 10 µM; in the data active = inhibition above about 50%
KKLEB cytotox: CF airway cell cytotoxicity counter-screen. KKLEB CF airway cells viability, ATPlite luminescence, overnight; hits give low values; cells stimulated with P. aeruginosa culture filtrate. activity change (cytotoxicity), % at 5 µM. 360,000 tested, 0.36% active;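 active = corrected activity change at or below -50% at 5 µM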
The depositor's hits bear a star; x = no result given.

SMILES	CF NFkB block	Peg3 prom inh	HIF-2a inh	TROY signal inh	TWEAK Fn14 block	KKLEB cytotox
CC1(C)Cc2ccccc2C(/C(=N\Nc2cccc(Cl)c2)C(N)=O)=N1	27	40	22	27	56*	-12
C[C@@H]1NS(=O)(=O)[C@H]2C[C@@H]3C=C[C@]2(O3)[C@H]1OC(=O)Nc1ccc(C(F)(F)F)cc1[N+](=O)[O-]	17	-8	4	3	-15	-6
COc1ccc(N(C)S(=O)(=O)c2cccc(C(=O)NC3CCCC(C)C3C)c2)cc1 (centres undefined)	7	9	9	-16	-6	-3
O=C1NC(=S)S/C1=C\C=C\c1ccc([N+](=O)[O-])o1	93*	104*	82*	-27	50*	-40
CC(C)Cc1nc2sc3c(NCc4ccco4)ncnc3c2c2c1COC(C)(C)C2	33	7	17	24	52*	-38
CCOC(=O)C1(C)CCN1C(=O)c1cc(OC)ccc1Br (centres undefined)	-34	-9	19	5	2	13
CC1Cc2cc(-c3csc(NC(=O)Cc4ccccc4)n3)ccc2N1S(C)(=O)=O (centres undefined)	-39	16	-26	60*	92*	21
O=C(CCl)c1ccc2c(c1)CCN2C(=O)C1CCCCC1	-8	105*	-19	53*	-15	-4
COc1cc(C(=O)Nc2nnc(C(C)(C)C)s2)c([N+](=O)[O-])cc1OC	2	62*	10	-23	18	-5
COCCCNC1=C(C#N)C(=O)NC2(CCCC2)S1	14	3	15	11	22	-10
CC(CC(=O)NCc1ccc(Cl)cc1)S(=O)(=O)c1ccc2c(c1)NC(=O)CO2 (centres undefined)	-4	22	10	2	1	0
O=C(NCCc1ccccc1)C(=O)NCC1CCCN1S(=O)(=O)c1ccccc1 (centres undefined)	25	40	3	30	3	-18
CN(C)CCC(=O)N1C/C(=C/c2ccccc2)C(=O)/C(=C\c2ccccc2)C1	95*	109*	92*	59*	103*	-71*
c1ccc2sc(Sc3ncnc4sccc34)nc2c1	72*	-56	-41	17	83*	-44
O=C(CCN1CCOCC1)NCC1COc2ccccc2O1 (centres undefined)	-3	8	9	2	-3	-7
COc1cc(/C=N/Nc2nc3c(c(=O)n(C)c(=O)n3C)n2Cc2ccccc2)ccc1OC(=O)c1ccco1	-79	22	-29	42	72*	9
COc1ccc(CCC(=O)N/N=C/c2ccc3c(c2)OCO3)cc1	-3	-5	-5	-24	-19	2
O=S(=O)(NC1c2cccc3cccc(c23)C1N1CCNCC1)c1ccc(Cl)cc1 (centres undefined)	24	77*	11	-13	-46	-19
CC(C)(C)OC(=O)N[C@@H](Cc1ccccc1)c1nnc(SCC(N)=O)o1	-6	6	9	-7	10	15
Cc1cc(/C(N)=N/OC(=O)c2ccccc2Cl)no1	-8	-96	-160	22	54*	6
O=C(NC1CC1)c1cccc2c1C(=O)c1ccc(N3CCC(Cc4ccccc4)CC3)cc1S2(=O)=O	-15	26	15	30	63*	-8
Nc1c(C(=O)NCC2CCCO2)sc2nc3c(c(-c4ccco4)c12)CC/C3=C\c1ccco1 (centres undefined)	2	11	1	9	89*	-13
CCC(C(=O)NCCCN1CC(C)CC(C)C1)n1nc(C)c2sc3ccccc3c2c1=O (centres undefined)	-6	13	8	-9	-2	-16
CCC(=O)N(C)C[C@H]1Oc2cc(-c3ccccc3F)ccc2S(=O)(=O)N([C@H](C)CO)C[C@H]1C	8	17	6	-8	-17	3
CCOC(=O)c1cc(-c2ccccc2)sc1NC(=O)C(C)(C)C	-12	16	8	-1	96*	16
Cc1cc(=O)[nH]c(SCC(=O)N2C(C)CCCC2C)n1 (centres undefined)	17	4	11	0	25	-7
CCC(C)(C)C1CCc2c(sc(NC(=O)c3ccccc3C(=O)O)c2C#N)C1 (centres undefined)	27	-12	-54	72*	9	-15
Cn1c(NCc2ccccc2)nc2c1c(=O)n(Cc1ccc(Br)cc1)c(=O)n2C	2	51*	25	24	23	0

Assay outcomes deposited in PubChem by Sanford-Burnham Center for Chemical Genomics.
